Records with an inconclusive call do not appear. Activity calls are given as the source filed them. Rule for the calls, unless noted: active = hit-call score of the fitted dose curve at least 0.9, where 1 is the maximum; inactive = score below 0.9.
Experiments:
[1] = BSK_4H_Eotaxin3: BioMAP Diversity Plus: 4H Assay for Eotaxin 3 Biomarker Activity (AID 2283000); conditions: primary human endothelial cells (HUVEC); actives raise or lower the signal;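 note: CCL26 protein level quantified by ELISA in parallel with SRB cytotoxicity check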
How it was run: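 ELISA quantitation of CCL26 (Eotaxin-3) protein from chemically dosed human vascular endothelial cells at 24 h; increases and decreases both scored relative to DMSO-treated baseline.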

[2] = read-out: Intercellular Adhesion Molecule 1 (ICAM1), ICAM1 (gene 3383); assay: BSK_3C_ICAM1: BioMAP Diversity Plus: 3C Assay for Intercellular Adhesion Molecule 1 (ICAM1) Biomarker Activity (AID 2283003); conditions: primary human endothelial cells (HUVEC); actives raise or lower the signal
How it was run: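 Primary human umbilical vein endothelial cells in the BioMAP 3C system were exposed to chemicals for 24 h, then ICAM-1 was quantified by ELISA. Activity was fitted bidirectionally against the DMSO negative control baseline.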

[3] = biological target: Retinoic acid receptor alpha (Homo sapiens) (UniProt P10276); assay: ATG_RARa_TRANS: Attagene TRANS-FACTORIAL HepG2 Assay for human Retinoic Acid Receptor alpha (RARa) (AID 2283005; active = hit-call score of the fitted dose curve at least 0.9, where 1 is the maximum)
How it was run: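 HepG2 cells transiently transfected with multiple reporter units expressing chimeric RARα-GAL4 fusion, with GAL4-UAS-driven reporters. After 24 h compound exposure, reporter mRNA induction quantified by RT-PCR and capillary electrophoresis with fluorescent labeling; gain-of-signal fitted relative to DMSO control.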

[4] = BSK_3C_Proliferation: Cell Proliferation Assessment in the BioMAP Diversity Plus: 3C Assay (AID 2283006); conditions: primary human endothelial cells (HUVEC);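 for AC50: potency may reflect either rise or fall in cell number versus DMSO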
How it was run: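 Human umbilical vein endothelial cells were grown sub-confluent and exposed to chemical for 48 h, then fixed with 10% TCA and stained with 0.1% sulforhodamine B; absorbance at 560 nm gave relative cell number, fitted bidirectionally against DMSO baseline.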

[5] = biological target: human Retinoic Acid Receptor gamma (RARg), RARG (gene 5916) (UniProt P13631); assay: ATG_RARg_TRANS: Attagene TRANS-FACTORIAL HepG2 Assay for human Retinoic Acid Receptor gamma (RARg) (AID 2283009; active = hit-call score of the fitted dose curve at least 0.9, where 1 is the maximum)
How it was run: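 HepG2 cells transiently transfected with multiplexed reporter units expressing chimeric RARg-GAL4 and GAL4-UAS-driven reporters; 24 h compound exposure. Reporter mRNA quantified by RT-PCR with fluorescent labelling and capillary electrophoresis; gain-of-signal fitted relative to DMSO baseline.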

[6] = biological target: human Retinoic Acid Receptor beta (RARb), RARB (gene 5915) (UniProt P10826); assay: ATG_RARb_TRANS: Attagene TRANS-FACTORIAL HepG2 Assay for human Retinoic Acid Receptor beta (AID 2283004; active = hit-call score of the fitted dose curve at least 0.9, where 1 is the maximum)
How it was run: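 Fluorescent capillary-electrophoresis detection of GAL4-UAS reporter mRNA defines the endpoint, with induction over DMSO-treated wells scored as activity. Transiently transfected human hepatoma HepG2 cells expressing exogenous NR–Gal4 proteins are exposed to test chemicals for 24 h.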

[7] = biological target: Nuclear receptor subfamily 1 group I member 2 (Homo sapiens) (UniProt O75469); assay: ATG_PXR_TRANS: Attagene TRANS-FACTORIAL HepG2 Assay for human Pregnane X Receptor (PXR) (AID 2283008; active = hit-call score of the fitted dose curve at least 0.9, where 1 is the maximum)
How it was run: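 HepG2 cells transiently transfected with GAL4-UAS reporter units and PXR-Gal4 chimera, exposed 24 h. Reporter mRNA quantified by RT-PCR, fluorescent labelling, HpaI digestion and capillary electrophoresis; gain of signal vs DMSO.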

[8] = biological target: human Peroxisome Proliferator-activated Receptor delta (PPARd), PPARD (gene 5467) (UniProt Q03181); assay: ATG_PPARd_TRANS: Attagene TRANS-FACTORIAL HepG2 Assay for human Peroxisome Proliferator-activated Receptor delta (PPARd) (AID 2283002; active = hit-call score of the fitted dose curve at least 0.9, where 1 is the maximum)
How it was run: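 Multiplexed trans-activation format: HepG2 liver cells expressing exogenous NR-Gal4 chimeras and GAL4-UAS reporters were exposed for 24 h. Reporter mRNA was detected by RT-PCR with capillary electrophoresis fluorescence; activity fitted as gain of signal relative to DMSO.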

[9] = biological target: Peroxisome proliferator-activated receptor gamma (Homo sapiens) (UniProt P37231); assay: ATG_PPARg_TRANS: Attagene TRANS-FACTORIAL HepG2 Assay for human Peroxisome Proliferator-activated Receptor-gamma (PPARg) (AID 2283007; active = hit-call score of the fitted dose curve at least 0.9, where 1 is the maximum)
How it was run: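 Multiplexed reporter transcription units in HepG2, 24 h dosing, reporter transcripts quantified by fluorescent RT-PCR and capillary electrophoresis. Increase over DMSO scored.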

[10] = biological target: human Peroxisome Proliferator-activated Receptor alpha (PPARa), PPARA (gene 5465) (UniProt Q07869); assay: ATG_PPARa_TRANS: Attagene TRANS-FACTORIAL HepG2 Assay for human Peroxisome Proliferator-activated Receptor alpha (PPARa) (AID 2283001; active = hit-call score of the fitted dose curve at least 0.9, where 1 is the maximum)
How it was run: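 HepG2 cells transiently transfected with multiplexed GAL4-UAS reporter units and chimeric NR-Gal4 constructs were dosed for 24 h. Reporter mRNA was measured by RT-PCR with fluorescent labelling and capillary electrophoresis; gain of signal fitted against DMSO.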

Sequence of human Retinoic Acid Receptor gamma (RARg), RARG (gene 5916) (P13631 whole entry, looked up, the tested form may be a part): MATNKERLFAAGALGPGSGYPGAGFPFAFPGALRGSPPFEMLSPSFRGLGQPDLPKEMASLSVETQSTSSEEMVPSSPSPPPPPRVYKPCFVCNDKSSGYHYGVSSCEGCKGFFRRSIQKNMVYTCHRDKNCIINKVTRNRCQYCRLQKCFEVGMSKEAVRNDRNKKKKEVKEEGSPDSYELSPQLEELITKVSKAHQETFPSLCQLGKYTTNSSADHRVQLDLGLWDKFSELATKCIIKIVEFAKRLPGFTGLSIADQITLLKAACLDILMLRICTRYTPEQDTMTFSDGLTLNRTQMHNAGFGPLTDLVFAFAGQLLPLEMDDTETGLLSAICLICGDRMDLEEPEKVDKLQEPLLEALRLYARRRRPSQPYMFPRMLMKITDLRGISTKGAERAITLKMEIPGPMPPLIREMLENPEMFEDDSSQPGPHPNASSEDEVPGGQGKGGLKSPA
Sequence of Peroxisome proliferator-activated receptor gamma (Homo sapiens) (P37231 whole entry, looked up): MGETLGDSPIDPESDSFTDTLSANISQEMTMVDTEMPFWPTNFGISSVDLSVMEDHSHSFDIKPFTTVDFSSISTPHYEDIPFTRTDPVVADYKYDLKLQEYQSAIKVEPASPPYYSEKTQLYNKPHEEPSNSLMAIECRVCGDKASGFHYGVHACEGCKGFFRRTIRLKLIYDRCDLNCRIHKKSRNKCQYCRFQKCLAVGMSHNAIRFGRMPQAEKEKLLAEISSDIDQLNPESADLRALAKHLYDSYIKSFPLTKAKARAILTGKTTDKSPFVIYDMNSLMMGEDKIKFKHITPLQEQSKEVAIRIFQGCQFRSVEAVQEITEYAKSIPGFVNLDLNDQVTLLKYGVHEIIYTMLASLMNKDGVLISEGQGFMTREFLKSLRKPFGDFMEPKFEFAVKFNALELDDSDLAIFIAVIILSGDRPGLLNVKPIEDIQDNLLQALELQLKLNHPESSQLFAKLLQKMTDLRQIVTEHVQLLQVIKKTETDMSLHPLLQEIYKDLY
Sequence of Nuclear receptor subfamily 1 group I member 2 (Homo sapiens) (O75469 whole entry, looked up, the tested form may be a part): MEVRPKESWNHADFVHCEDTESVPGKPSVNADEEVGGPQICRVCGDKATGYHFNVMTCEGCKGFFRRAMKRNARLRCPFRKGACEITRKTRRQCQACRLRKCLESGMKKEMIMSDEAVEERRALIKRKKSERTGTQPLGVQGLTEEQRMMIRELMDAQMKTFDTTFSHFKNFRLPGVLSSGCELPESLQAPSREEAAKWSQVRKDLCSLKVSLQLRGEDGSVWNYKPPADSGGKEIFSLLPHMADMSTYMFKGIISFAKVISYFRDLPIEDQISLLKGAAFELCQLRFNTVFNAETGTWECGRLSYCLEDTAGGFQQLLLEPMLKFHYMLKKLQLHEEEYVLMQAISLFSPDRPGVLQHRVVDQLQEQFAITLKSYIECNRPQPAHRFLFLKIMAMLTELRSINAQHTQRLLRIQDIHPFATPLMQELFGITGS
Sequence of human Peroxisome Proliferator-activated Receptor delta (PPARd), PPARD (gene 5467) (Q03181 whole entry, looked up, the tested form may be a part): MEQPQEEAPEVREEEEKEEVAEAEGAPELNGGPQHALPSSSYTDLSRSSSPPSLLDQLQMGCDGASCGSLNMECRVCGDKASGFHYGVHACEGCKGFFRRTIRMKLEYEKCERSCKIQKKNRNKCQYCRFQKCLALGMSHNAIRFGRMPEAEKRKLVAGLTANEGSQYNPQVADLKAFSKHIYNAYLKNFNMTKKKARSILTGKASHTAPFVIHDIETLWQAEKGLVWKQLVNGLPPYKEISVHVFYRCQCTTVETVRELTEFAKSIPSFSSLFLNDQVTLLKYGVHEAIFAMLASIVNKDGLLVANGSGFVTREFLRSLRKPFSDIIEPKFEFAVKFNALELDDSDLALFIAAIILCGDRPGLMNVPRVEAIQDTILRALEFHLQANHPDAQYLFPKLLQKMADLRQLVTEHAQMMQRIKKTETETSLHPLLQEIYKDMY
Sequence of human Peroxisome Proliferator-activated Receptor alpha (PPARa), PPARA (gene 5465) (Q07869 whole entry, looked up, the tested form may be a part): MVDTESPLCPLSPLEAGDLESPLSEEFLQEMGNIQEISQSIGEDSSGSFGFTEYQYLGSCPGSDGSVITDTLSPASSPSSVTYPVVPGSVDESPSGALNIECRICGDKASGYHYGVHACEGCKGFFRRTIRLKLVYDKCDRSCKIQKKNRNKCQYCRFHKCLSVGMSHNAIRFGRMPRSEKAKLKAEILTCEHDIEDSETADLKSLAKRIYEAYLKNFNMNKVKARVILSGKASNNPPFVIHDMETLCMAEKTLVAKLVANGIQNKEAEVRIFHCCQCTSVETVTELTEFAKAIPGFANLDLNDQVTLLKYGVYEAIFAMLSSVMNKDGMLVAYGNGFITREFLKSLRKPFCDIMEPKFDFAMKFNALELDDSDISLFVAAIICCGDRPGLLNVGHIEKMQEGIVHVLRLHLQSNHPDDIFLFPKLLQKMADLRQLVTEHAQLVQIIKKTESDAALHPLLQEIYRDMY
Sequence of Retinoic acid receptor alpha (Homo sapiens) (P10276 whole entry, looked up, the tested form may be a part): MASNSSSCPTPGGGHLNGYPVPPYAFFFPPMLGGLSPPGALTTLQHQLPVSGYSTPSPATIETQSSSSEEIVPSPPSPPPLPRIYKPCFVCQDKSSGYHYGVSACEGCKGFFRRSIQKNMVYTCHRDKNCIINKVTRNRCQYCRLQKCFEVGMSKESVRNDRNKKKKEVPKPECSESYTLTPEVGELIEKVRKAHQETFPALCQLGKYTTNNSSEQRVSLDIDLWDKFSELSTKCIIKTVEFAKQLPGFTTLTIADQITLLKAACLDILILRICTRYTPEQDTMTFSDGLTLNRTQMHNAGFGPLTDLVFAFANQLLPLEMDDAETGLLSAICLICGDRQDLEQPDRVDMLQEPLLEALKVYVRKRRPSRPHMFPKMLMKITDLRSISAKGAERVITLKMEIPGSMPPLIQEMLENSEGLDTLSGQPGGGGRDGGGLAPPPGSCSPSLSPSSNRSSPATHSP
Sequence of human Retinoic Acid Receptor beta (RARb), RARB (gene 5915) (P10826 whole entry, looked up, the tested form may be a part): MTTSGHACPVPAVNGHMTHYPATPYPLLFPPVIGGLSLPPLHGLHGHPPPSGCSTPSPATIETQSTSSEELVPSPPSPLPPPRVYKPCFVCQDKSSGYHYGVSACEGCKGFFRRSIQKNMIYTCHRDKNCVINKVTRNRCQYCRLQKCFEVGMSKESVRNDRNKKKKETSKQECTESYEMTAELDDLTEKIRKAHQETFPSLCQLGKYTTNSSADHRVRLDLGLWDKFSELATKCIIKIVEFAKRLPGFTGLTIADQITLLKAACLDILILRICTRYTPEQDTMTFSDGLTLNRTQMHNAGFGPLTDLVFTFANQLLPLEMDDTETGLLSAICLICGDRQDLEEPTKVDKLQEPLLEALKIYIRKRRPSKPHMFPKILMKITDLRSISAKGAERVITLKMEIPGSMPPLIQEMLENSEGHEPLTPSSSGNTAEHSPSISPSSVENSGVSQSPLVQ

For OC[C@H]1O[C@@H]2O[C@H]3[C@H](O)[C@@H](O)[C@@H](O[C@H]4[C@H](O)[C@@H](O)[C@@H](O[C@H]5[C@H](O)[C@@H](O)[C@@H](O[C@H]6[C@H](O)[C@@H](O)[C@@H](O[C@H]7[C@H](O)[C@@H](O)[C@@H](O[C@H]1[C@H](O)[C@H]2O)O[C@@H]7CO)O[C@@H]6CO)O[C@@H]5CO)O[C@@H]4CO)O[C@@H]3CO, the outcome [1] was “inactive”, the outcome [2] was “inactive” and the outcome [3] was “inactive”. For the same compound, the outcome [4] was “inactive” and the outcome [5] was “inactive”.

With NC(=O)N1c2ccccc2C=Cc2ccccc21 the outcome [1] was “inactive”, the outcome [2] was “inactive” and the outcome [6] was “inactive”. The outcome [3] was “inactive”, the outcome [4] was “inactive” and the outcome [7] was “inactive”. The outcome [5] was “inactive”.

In the case of COCc1nnc(-c2ccc[n+]([O-])c2)n1-c1c(Cl)c(Cl)cc2[nH]c(=O)c(=O)[nH]c12, the outcome [1] is reported as “inactive”, the outcome [2] is reported as “inactive” and the outcome [4] is reported as “inactive”. The outcome [7] was “inactive”.

In the case of CC(C)C(=O)Nc1ccc([N+](=O)[O-])c(C(F)(F)F)c1, the outcome [1] is reported as “inactive”, the outcome [2] is reported as “inactive” and the outcome [4] is reported as “inactive”. The AC50 [7] was 6.92 µM (active).

In the case of O=C1CN(N=Cc2ccc([N+](=O)[O-])o2)C(=O)N1, the outcome [1] is reported as “inactive”, the outcome [8] is reported as “inactive” and the outcome [2] is reported as “inactive”. For the same compound, the AC50 [4] was 13.6 µM (active) and the outcome [7] was “inactive”.

For FC(F)C(F)(F)COCC1CO1 (configuration not stated), the outcome [1] was “inactive”, the outcome [8] was “inactive” and the outcome [2] was “inactive”. The outcome [4] was “inactive” and the outcome [9] was “inactive”.

In the case of CC[C@H](C)C(=O)O[C@H]1C[C@H](O)C=C2C=C[C@H](C)[C@H](CC[C@@H](O)C[C@@H](O)CC(=O)O)[C@H]21, the outcome [1] is reported as “inactive”, the outcome [2] is reported as “inactive” and the outcome [4] is reported as “inactive”. The outcome [5] was “inactive”.

In the case of C=CN1CCCC1=O, the outcome [1] is reported as “inactive”, the outcome [2] is reported as “inactive” and the outcome [4] is reported as “inactive”.

With CC(C)CC(C)O (configuration not stated) the outcome [1] was “inactive”, the outcome [2] was “inactive” and the outcome [3] was “inactive”. For the same compound, the outcome [4] was “inactive”.

With CCOc1ccc2[nH]cc(C(=O)NCc3ccccc3)c(=O)c2n1 the outcome [1] was “inactive”, the outcome [8] was “inactive” and the outcome [2] was “inactive”. For the same compound, the outcome [4] was “inactive” and the AC50 [7] was 13 µM (active).

In the case of CCCCCOC(C)=O, the outcome [1] is reported as “inactive”, the outcome [8] is reported as “inactive” and the outcome [2] is reported as “inactive”. For the same compound, the AC50 [4] was 20.8 µM (active).

In the case of Nc1ccn([C@@H]2O[C@H](CO)[C@@H](O)[C@@H]2O)c(=O)n1, the outcome [1] is reported as “inactive”, the outcome [8] is reported as “inactive” and the outcome [2] is reported as “inactive”. For the same compound, the AC50 [4] was 0.519 µM (active) and the outcome [5] was “inactive”.

In the case of CCc1cccc(CC)c1N, the outcome [1] is reported as “inactive”, the outcome [8] is reported as “inactive” and the outcome [2] is reported as “inactive”. The outcome [4] was “inactive” and the outcome [7] was “inactive”.

With O=C(N[C@H](CO)[C@H](O)c1ccc([N+](=O)[O-])cc1)C(Cl)Cl the outcome [10] was “inactive”, the outcome [8] was “inactive” and the outcome [7] was “inactive”.

With CCCCOC(=O)c1ccccc1 the outcome [1] was “inactive”, the outcome [8] was “inactive” and the outcome [2] was “inactive”. The outcome [4] was “inactive” and the outcome [7] was “inactive”.

In the case of O=C(O)[C@H](O)[C@@H](O)C(=O)O, the outcome [1] is reported as “inactive”, the outcome [8] is reported as “inactive” and the outcome [2] is reported as “inactive”. The outcome [4] was “inactive” and the outcome [9] was “inactive”.

In the case of CCCCCCOC(=O)CC(CC(=O)OCCCCCC)(OC(=O)CCC)C(=O)OCCCCCC, the outcome [1] is reported as “inactive”, the outcome [2] is reported as “inactive” and the outcome [4] is reported as “inactive”. The outcome [7] was “inactive”.

For OC(Cn1cncn1)(Cn1cncn1)c1ccc(F)cc1F, the outcome [1] was “inactive”, the outcome [2] was “inactive” and the outcome [4] was “inactive”. The outcome [7] was “inactive”.

In the case of OC[C@H]1O[C@@](CO)(O[C@H]2O[C@H](CO)[C@@H](O)[C@H](O)[C@H]2O)[C@@H](O)[C@@H]1O, the outcome [1] is reported as “inactive”, the outcome [2] is reported as “inactive” and the outcome [6] is reported as “inactive”. The outcome [4] was “inactive”.

With CCCOc1ccc(S(=O)(=O)N2CCN(CC)CC2)cc1-c1nc2c(CC)n(Cc3ccccn3)nc2c(=O)[nH]1 the outcome [1] was “inactive”, the outcome [8] was “inactive” and the outcome [2] was “inactive”. For the same compound, the outcome [4] was “inactive”, the AC50 [7] was 1.17 µM (active) and the outcome [5] was “inactive”.

For CCCCCCCCN(C)C, the outcome [1] was “inactive”, the outcome [2] was “inactive” and the outcome [4] was “inactive”. For the same compound, the outcome [7] was “inactive” and the outcome [5] was “inactive”.

In the case of COS(C)(=O)=O, the outcome [1] is reported as “inactive”, the outcome [2] is reported as “inactive” and the outcome [4] is reported as “inactive”.

In the case of O=C(O)CO, the outcome [10] is reported as “inactive”, the outcome [8] is reported as “inactive” and the outcome [6] is reported as “inactive”. For the same compound, the outcome [3] was “inactive”, the outcome [9] was “inactive” and the outcome [7] was “inactive”.

In the case of CCCc1ccccc1, the outcome [1] is reported as “inactive”, the outcome [8] is reported as “inactive” and the outcome [2] is reported as “inactive”. For the same compound, the outcome [4] was “inactive”.

In the case of NC(=O)NN=Cc1ccc([N+](=O)[O-])o1, the outcome [1] is reported as “inactive”, the outcome [2] is reported as “inactive” and the outcome [4] is reported as “inactive”.

For OCCOCCOCCO, the outcome [1] was “inactive”, the outcome [2] was “inactive” and the outcome [4] was “inactive”. The outcome [9] was “inactive”.

With c1ccc(C(O[C@@H]2CCCN(CCc3ccc4c(c3)OCO4)C2)c2ccccc2)cc1 the outcome [1] was “inactive”, the outcome [8] was “inactive” and the outcome [2] was “inactive”. The AC50 [4] was 28.5 µM (active), the AC50 [9] was 20.7 µM (active) and the AC50 [7] was 0.916 µM (active).

— PubChem BioAssay (EPA / NIEHS)
